# Experimental data from PubChem BioAssay (EPA / NIEHS).
# Where “and” joins values, the source holds several entries; their conditions need not be identical. Identical values can stand only once. Where a structure was tested more than once in an assay, its records may differ in their call. Calls of active or inactive are those of the source. The calls were made as follows: active = hit-call score of the fitted dose curve at least 0.9, where 1 is the maximum; inactive = score below 0.9.
# Key:
# [1] = ATG_Ets_CIS: Attagene CIS-FACTORIAL HepG2 Assay for human Erythroblast Transformation Specific (ETS) (AID 2282941); settings: HepG2 ETS cis-reporter transcription, actives raise or lower the signal
# Procedure, shortened: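 HepG2 cells transfected with multiple cis-regulated reporter units measuring endogenous ETS-driven transcription, 24 h after dosing. Reporter mRNA quantified by RT-PCR with capillary electrophoresis; bidirectional fit relative to DMSO.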
# [2] = biological target: Hepatocyte nuclear factor 3-beta (Homo sapiens) (UniProt Q9Y261); test: ATG_FoxA2_CIS: Attagene CIS-FACTORIAL HepG2 Assay for human Forkhead box A2 (FOXA2) (AID 2282942); settings: HepG2 cis-reporter transcription factor activity, 24 h; actives raise or lower the signal
# Hepatocyte nuclear factor 3-beta (Homo sapiens), sequence (Q9Y261 whole entry, looked up): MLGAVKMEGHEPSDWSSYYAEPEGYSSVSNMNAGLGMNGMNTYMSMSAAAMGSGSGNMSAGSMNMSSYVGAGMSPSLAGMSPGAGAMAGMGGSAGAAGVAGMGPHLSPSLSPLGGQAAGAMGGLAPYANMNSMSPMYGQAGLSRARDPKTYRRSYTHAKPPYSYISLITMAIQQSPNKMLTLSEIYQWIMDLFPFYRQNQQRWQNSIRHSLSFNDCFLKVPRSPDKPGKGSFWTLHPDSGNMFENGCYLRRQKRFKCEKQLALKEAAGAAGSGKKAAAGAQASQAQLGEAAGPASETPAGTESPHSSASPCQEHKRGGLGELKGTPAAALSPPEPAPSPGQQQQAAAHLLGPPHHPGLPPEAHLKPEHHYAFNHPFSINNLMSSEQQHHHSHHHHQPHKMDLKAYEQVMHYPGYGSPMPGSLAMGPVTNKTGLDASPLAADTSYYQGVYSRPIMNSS
# Procedure, shortened: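 Multiplexed cis-element reporter assay in transiently transfected HepG2. Twenty-four hours post-dosing, RNA was reverse-transcribed, amplified, FAM-labelled, HpaI-digested and separated by CE. Activity gain or loss relative to DMSO.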
# [3] = ATG_FoxO_CIS: Attagene CIS-FACTORIAL HepG2 Assay for human Forkhead box O (FoxO) (AID 2282943); settings: HepG2 Attagene cis-reporter, FoxO element, mRNA; actives raise or lower the signal
# Procedure, shortened: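 Endogenous transcription factor activity read from multiplexed cis-promoter reporter transcripts in transiently transfected HepG2, 24 h after dosing. Reporter RNA measured via RT-PCR plus capillary electrophoresis of FAM-labeled products; gain or loss relative to DMSO.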
# [4] = ATG_GATA_CIS: Attagene CIS-FACTORIAL HepG2 Assay for human GATA Binding Protein (AID 2282944); settings: HepG2 GATA cis-element reporter, Attagene multiplex mRNA; actives raise or lower the signal
# Procedure, shortened: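 Transfected cis-reporter HepG2 cells were treated with chemicals for 24 hours. Total RNA was then converted to cDNA, amplified with reporter-specific primers and analysed by fluorescent capillary electrophoresis, using DMSO-treated wells as baseline.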
# [5] = ATG_GLI_CIS: Attagene CIS-FACTORIAL HepG2 Assay for human Zinc Finger Protein GLI1 (AID 2282945); settings: HepG2, Attagene cis-factorial reporter mRNA, GLI element; actives raise or lower the signal
# Procedure, shortened: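 Bidirectional curve fits relative to DMSO, using reporter mRNA levels from RT-PCR plus capillary electrophoresis. Cells were HepG2 transiently carrying cis-regulated reporter constructs, harvested 24 h after dosing.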
# [6] = biological target: Bile acid receptor (Homo sapiens) (UniProt Q96RI1); test: ATG_IR1_CIS: Attagene CIS-FACTORIAL HepG2 Assay for human Nuclear Receptor Subfamily 1 Group H Member 4 (NR1H4), IR1 submotif (AID 2282946); settings: IR1 reporter transcription, actives raise or lower the signal
# Bile acid receptor (Homo sapiens), sequence (Q96RI1 whole entry, looked up, the tested form may be a part): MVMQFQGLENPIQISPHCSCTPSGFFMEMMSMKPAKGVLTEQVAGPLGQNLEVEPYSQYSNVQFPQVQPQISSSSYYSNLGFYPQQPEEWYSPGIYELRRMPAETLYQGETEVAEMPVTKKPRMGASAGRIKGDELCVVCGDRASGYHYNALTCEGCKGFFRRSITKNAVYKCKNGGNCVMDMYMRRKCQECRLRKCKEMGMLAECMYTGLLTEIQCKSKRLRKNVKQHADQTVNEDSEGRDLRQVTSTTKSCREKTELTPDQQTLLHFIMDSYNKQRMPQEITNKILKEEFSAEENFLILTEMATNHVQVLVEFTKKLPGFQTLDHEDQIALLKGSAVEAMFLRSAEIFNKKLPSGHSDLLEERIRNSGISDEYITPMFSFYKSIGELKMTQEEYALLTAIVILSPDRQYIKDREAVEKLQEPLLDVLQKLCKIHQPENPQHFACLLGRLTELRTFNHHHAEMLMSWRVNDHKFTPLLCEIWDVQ
# Procedure, shortened: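 Cells (human HepG2) carry transiently transfected cis-promoter reporter transcription units. Compounds are incubated 24 h, total RNA is reverse-transcribed and amplified, and labelled fragments are resolved by capillary electrophoresis. Curves use DMSO as baseline.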
# [7] = ATG_GRE_CIS: Attagene CIS-FACTORIAL HepG2 Assay for human Glucocorticoid Response Elements (GRE) (AID 2282947); settings: HepG2 GRE cis-reporter, Attagene multiplex mRNA; actives raise or lower the signal
# Procedure, shortened: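 Transient MRTU transfection of human HepG2 liver cells; cis-regulated reporters report endogenous factors. 24 h dosing → RNA isolation → RT-PCR → 6-FAM primer extension → HpaI cut → CE fragment analysis. Bidirectional fit, DMSO negative control.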
# [8] = ATG_ISRE_CIS: Attagene CIS-FACTORIAL HepG2 Assay for human Interferon Regulatory Factor 1 (IRF1) binding to an Interferon-Stimulated Response Element (ISRE) (AID 2282948); settings: HepG2 ISRE cis-reporter (Attagene), mRNA transcription readout; actives raise or lower the signal
# Procedure, shortened: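 Transiently transfected HepG2 cells carrying cis-element reporter units, dosed 24 hours. Reporter mRNA quantified by RT-PCR, fluorescent primer extension, HpaI digestion and capillary electrophoresis. Bidirectional fitting relative to DMSO.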
# [9] = ATG_M_32_CIS: Attagene CIS-FACTORIAL HepG2 Assay for M32 Transcription Factor (Internal Marker) (AID 2282949); settings: HepG2 Attagene cis-factorial M32 reporter, mRNA; actives raise or lower the signal;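 also: background control marker of the multiplexed CIS panel rather than a real target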
# Procedure, shortened: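 Fluorescent capillary electrophoresis peaks of HpaI-digested, FAM-labelled RT-PCR reporter products give the signal. Source: transiently transfected human liver HepG2 cells, 24 h after chemical dosing; bidirectional fitting against DMSO.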
# [10] = ATG_M_06_CIS: Attagene CIS-FACTORIAL HepG2 Assay for M06 Transcription Factor (Internal Marker) (AID 2282950); settings: HepG2 Attagene CIS-FACTORIAL M06 internal marker reporter; actives raise or lower the signal
# Procedure, shortened: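 Cells (HepG2, transiently carrying cis-driven reporter units) receive chemical for 24 h before RNA isolation. Reporter cDNA is PCR-amplified, FAM-labelled by primer extension, HpaI-digested and sized on a capillary analyser.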
# [11] = biological target: Hepatocyte nuclear factor 6 (Homo sapiens) (UniProt Q9UBC0); test: ATG_HNF6_CIS: Attagene CIS-FACTORIAL HepG2 Assay for human Hepatocyte Nuclear Factor 6 (HNF6) (AID 2282952); settings: HepG2 Attagene cis-factorial HNF6 reporter transcription; actives raise or lower the signal
# Hepatocyte nuclear factor 6 (Homo sapiens), sequence (Q9UBC0 whole entry, looked up): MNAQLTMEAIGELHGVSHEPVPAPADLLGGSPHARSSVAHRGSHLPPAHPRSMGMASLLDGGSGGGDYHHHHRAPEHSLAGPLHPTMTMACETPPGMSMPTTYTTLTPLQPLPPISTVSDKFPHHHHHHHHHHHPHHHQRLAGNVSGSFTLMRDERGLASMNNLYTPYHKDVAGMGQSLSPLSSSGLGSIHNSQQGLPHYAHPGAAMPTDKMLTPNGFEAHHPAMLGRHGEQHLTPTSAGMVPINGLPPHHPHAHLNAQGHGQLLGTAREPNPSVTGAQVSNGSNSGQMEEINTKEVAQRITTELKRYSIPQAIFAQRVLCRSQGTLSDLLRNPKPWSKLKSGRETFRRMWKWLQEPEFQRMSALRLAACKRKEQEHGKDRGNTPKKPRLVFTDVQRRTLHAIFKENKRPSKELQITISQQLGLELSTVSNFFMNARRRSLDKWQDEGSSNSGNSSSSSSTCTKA
# Procedure, shortened: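 Transiently transfected HepG2 cells expressing cis-regulated reporter transcription units were exposed to chemical for 24 h in a 24-well format. Reporter transcript abundance was determined by fluorescence capillary electrophoresis.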
# [12] = biological target: Heat shock factor protein 1 (Homo sapiens) (UniProt Q00613); test: ATG_HSE_CIS: Attagene CIS-FACTORIAL HepG2 Assay for human Heat Shock Transcription Factor 1 (HSE) (AID 2282953); settings: HepG2 HSE cis-reporter, Attagene RNA transcription; actives raise or lower the signal
# Heat shock factor protein 1 (Homo sapiens), sequence (Q00613 whole entry, looked up): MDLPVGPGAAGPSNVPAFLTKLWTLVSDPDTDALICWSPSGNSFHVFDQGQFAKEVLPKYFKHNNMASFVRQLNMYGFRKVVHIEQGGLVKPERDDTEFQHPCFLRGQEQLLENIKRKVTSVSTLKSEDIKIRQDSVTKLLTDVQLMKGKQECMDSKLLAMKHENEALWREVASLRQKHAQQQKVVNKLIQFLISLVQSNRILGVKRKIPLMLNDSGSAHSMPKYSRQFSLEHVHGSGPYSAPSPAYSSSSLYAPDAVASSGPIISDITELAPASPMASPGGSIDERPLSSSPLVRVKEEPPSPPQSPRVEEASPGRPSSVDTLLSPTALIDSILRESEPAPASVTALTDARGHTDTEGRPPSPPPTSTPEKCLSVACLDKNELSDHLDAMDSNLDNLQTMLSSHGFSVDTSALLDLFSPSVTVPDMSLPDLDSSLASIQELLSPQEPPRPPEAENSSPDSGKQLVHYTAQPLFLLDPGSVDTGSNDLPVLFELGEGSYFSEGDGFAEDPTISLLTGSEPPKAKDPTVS
# Procedure, shortened: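 Liver-derived HepG2 cells carry transiently introduced multiple reporter units governed by cis promoters. Reporter RNA measured 24 h post-dose through reverse transcription, PCR amplification, fluorescent labelling and capillary electrophoresis, normalised to DMSO.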
# [13] = ATG_MRE_CIS: Attagene CIS-FACTORIAL HepG2 Assay for human Metal Responsive Element (MRE) (AID 2282954); settings: HepG2 MRE cis-reporter transcription, Attagene multiplex; actives raise or lower the signal
# Procedure, shortened: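 Transient MRTU transfection of HepG2 (FuGene 6); 24 h dosing; total RNA → oligo(dT) RT, PCR, 6-FAM primer extension, HpaI cut, CE. Bidirectional fit vs DMSO.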
# [14] = biological target: Paired box protein Pax-6 (Homo sapiens) (UniProt P26367); test: ATG_Pax6_CIS: Attagene CIS-FACTORIAL HepG2 Assay for human Paired Box 6 (PAX6) (AID 2282956); settings: HepG2 CIS-FACTORIAL PAX6 reporter transcription, RNA readout; actives raise or lower the signal
# Paired box protein Pax-6 (Homo sapiens), sequence (P26367 whole entry, looked up): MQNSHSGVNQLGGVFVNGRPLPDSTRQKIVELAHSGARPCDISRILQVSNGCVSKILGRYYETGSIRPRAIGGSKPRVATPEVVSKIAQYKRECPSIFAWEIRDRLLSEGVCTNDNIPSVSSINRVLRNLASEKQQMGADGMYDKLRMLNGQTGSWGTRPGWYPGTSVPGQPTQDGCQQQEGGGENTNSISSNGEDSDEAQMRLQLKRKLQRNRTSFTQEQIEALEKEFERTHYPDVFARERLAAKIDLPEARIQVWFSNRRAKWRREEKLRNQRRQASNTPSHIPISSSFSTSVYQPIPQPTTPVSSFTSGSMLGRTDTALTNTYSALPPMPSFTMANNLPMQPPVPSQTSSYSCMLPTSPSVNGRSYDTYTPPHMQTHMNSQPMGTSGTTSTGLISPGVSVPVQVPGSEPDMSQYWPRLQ
# Procedure, shortened: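 HepG2 cells transiently transfected with cis-promoter-driven multiplexed reporter units sensing endogenous transcription factor activity; 24 h chemical exposure. Reporter mRNA quantified by RT-PCR, 6-FAM labelling, HpaI digestion and capillary electrophoresis; bidirectional fit versus DMSO baseline.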
# [15] = ATG_RORE_CIS: Attagene CIS-FACTORIAL HepG2 Assay for human RAR-related Orphan Receptor Element (RORE) (AID 2282959); settings: HepG2 Attagene cis-factorial RORE reporter, mRNA; actives raise or lower the signal
# Procedure, shortened: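 Transfect HepG2 with MRTUs; treat 24 h; extract RNA; RT with oligo(dT); PCR with reporter-specific primers; 6-FAM primer extension; HpaI digest 2 h at 37 C; capillary electrophoresis. Fit vs DMSO, bidirectional.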
# [16] = ATG_Sox_CIS: Attagene CIS-FACTORIAL HepG2 Assay for human SRY-box transcription factor (SOX) (AID 2282960); settings: HepG2 Attagene cis-factorial SOX reporter, mRNA; actives raise or lower the signal
# Procedure, shortened: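 Fluorescence-labelled cDNA fragments from reporter transcripts, sized by CE, give the signal. Cells: HepG2, transiently transfected with cis-regulated reporter units. Exposure 24 h; DMSO negative control; bidirectional curve fitting.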
# [17] = biological target: Hypoxia-inducible factor 1-alpha (Homo sapiens) (UniProt Q16665); test: ATG_HIF1a_CIS: Attagene CIS-FACTORIAL HepG2 Assay for human Hypoxia Inducible Factor 1 (HIF1A) (AID 2282951); settings: HepG2 Attagene cis-factorial HIF1a reporter transcription; actives raise or lower the signal
# Hypoxia-inducible factor 1-alpha (Homo sapiens), sequence (Q16665 whole entry, looked up): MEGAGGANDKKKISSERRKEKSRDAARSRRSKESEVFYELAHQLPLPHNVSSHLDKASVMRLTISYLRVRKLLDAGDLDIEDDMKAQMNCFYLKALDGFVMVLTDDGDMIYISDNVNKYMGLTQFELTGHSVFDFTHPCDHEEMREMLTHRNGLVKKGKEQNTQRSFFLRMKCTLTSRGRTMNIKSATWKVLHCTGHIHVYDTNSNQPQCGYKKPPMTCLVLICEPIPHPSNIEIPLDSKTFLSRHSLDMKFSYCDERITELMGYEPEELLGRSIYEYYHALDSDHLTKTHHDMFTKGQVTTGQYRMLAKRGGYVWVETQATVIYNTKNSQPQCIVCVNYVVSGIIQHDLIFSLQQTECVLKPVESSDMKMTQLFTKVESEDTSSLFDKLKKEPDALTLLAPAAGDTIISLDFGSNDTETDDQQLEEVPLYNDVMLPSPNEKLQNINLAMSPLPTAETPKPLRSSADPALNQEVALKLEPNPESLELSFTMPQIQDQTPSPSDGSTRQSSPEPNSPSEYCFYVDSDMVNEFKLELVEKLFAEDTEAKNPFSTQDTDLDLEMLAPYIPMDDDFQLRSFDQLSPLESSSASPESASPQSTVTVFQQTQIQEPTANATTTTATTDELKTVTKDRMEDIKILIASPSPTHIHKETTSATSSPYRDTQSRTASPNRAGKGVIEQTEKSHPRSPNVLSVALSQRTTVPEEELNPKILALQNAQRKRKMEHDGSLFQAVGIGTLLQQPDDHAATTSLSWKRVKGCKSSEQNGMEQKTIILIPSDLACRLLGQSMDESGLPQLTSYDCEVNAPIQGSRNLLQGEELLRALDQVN
# Procedure, shortened: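 Cis-element reporter constructs were transiently transfected into HepG2 cells, which were treated for 24 h; reporter RNA was reverse-transcribed, amplified, labelled and resolved by capillary electrophoresis.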
# [18] = ATG_PBREM_CIS: Attagene CIS-FACTORIAL HepG2 Assay for human Phenobarbital-responsive Enhancer Module (PBREM) (AID 2282955); settings: HepG2 PBREM cis-reporter, Attagene multiplexed transcription; actives raise or lower the signal
# Procedure, shortened: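 Multiplexed cis-reporter readout in human hepatoma HepG2 cells; PBREM-regulated transcript quantified after 24 h exposure by fluorescent RT-PCR fragment analysis. Signal changes up or down fitted relative to DMSO.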
# [19] = ATG_PPRE_CIS: Attagene CIS-FACTORIAL HepG2 Assay for human Peroxisome Proliferator-activated Response Element (PPRE) (AID 2282958); settings: HepG2 PPRE cis-element reporter, Attagene transcription factor profiling; actives raise or lower the signal
# Procedure, shortened: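 DMSO served as negative control and baseline for bidirectional curve fitting. Signal came from PPRE-regulated reporter mRNA in HepG2 cells, measured 24 h post-dosing by RT-PCR, 6-FAM primer extension and capillary electrophoresis.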
# [20] = ATG_PXRE_CIS: Attagene CIS-FACTORIAL HepG2 Assay for human Pregnane X Receptor Element (PXRE) (AID 2282957); settings: HepG2 Attagene CIS-FACTORIAL PXRE reporter, mRNA; actives raise or lower the signal
# Procedure, shortened: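 Cis-element reporter mRNA in human hepatoma HepG2 cells is measured 24 h post-dosing by RT-PCR, primer-extension labeling and capillary electrophoresis; gain or loss of signal is fitted relative to DMSO.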
smiles,measurement,setting,value
CCC1(c2ccc(N)cc2)CCC(=O)NC1=O (configuration not stated),outcome,[1],inactive
same,outcome,[2],inactive
same,outcome,[3],inactive
same,outcome,[4],inactive
same,outcome,[5],inactive
same,outcome,[6],inactive
same,outcome,[7],inactive
same,outcome,[8],inactive
same,outcome,[9],inactive
same,outcome,[10],inactive
same,outcome,[11],inactive
same,outcome,[12],inactive
same,outcome,[13],inactive
same,outcome,[14],inactive
same,outcome,[15],inactive
same,outcome,[16],inactive
O=C1C2(Cl)C3(Cl)C4(Cl)C(Cl)(Cl)C5(Cl)C3(Cl)C1(Cl)C5(Cl)C24Cl (configuration not stated),AC50,[1],20.3 µM (active)
same,outcome,[1],inactive
same,outcome,[2],inactive
same,AC50,[4],14.9 µM (active)
same,outcome,[4],inactive
same,AC50,[5],3.57 µM (active)
same,outcome,[5],inactive
same,AC50,[6],7.38 µM (active)
same,outcome,[6],inactive
same,AC50,[7],5.27 µM (active)
same,outcome,[7],inactive
same,AC50,[8],15.1 µM (active)
same,outcome,[8],inactive
same,outcome,[9],inactive
same,outcome,[17],inactive
same,AC50,[11],11.1 µM (active)
same,outcome,[11],inactive
same,AC50,[12],16.7 µM (active)
same,outcome,[12],inactive
same,AC50,[18],16 µM (active)
same,outcome,[18],inactive
same,AC50,[14],15.7 µM (active)
same,outcome,[14],inactive
same,AC50,[19],14 µM (active)
same,outcome,[19],inactive
same,outcome,[15],inactive
same,AC50,[16],5.49 µM (active) and 15.5 µM (active)
same,outcome,[16],inactive
CCCCCCCCCl,outcome,[1],inactive
same,outcome,[2],inactive
same,outcome,[3],inactive
same,outcome,[4],inactive
same,outcome,[5],inactive
same,outcome,[6],inactive
same,outcome,[7],inactive
same,outcome,[8],inactive
same,outcome,[9],inactive
same,outcome,[10],inactive
same,outcome,[17],inactive
same,outcome,[11],inactive
same,outcome,[12],inactive
same,outcome,[13],inactive
same,outcome,[14],inactive
same,outcome,[20],inactive
same,outcome,[19],inactive
same,outcome,[16],inactive
